Experiment [1] in a line: binders of probe aFSTL3 on microarray, primary screen, stem cell growth factor project, biochemical, small-molecule microarray, fluorescence 635/667 (AID 1064).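 Further: measures binding of the biotinylated anti-FSTL3 antibody to printed compounds.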 The conditions noted are these: higher = more signal.
Experiment [2] is described as follows: binders from COS7 lysate, DM2A8 probe, primary screen, torsin A project, cell lysate, small-molecule microarray, fluorescence 635/667 (AID 1065). The conditions noted are these: higher = more signal, COS7 lysate expressing mutant human TOR1A.
Experiment [3] in a line: binders of probe aFGF2 on microarray, primary screen, stem cell growth factor project, biochemical, small-molecule microarray, fluorescence 635/667 (AID 1067).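 Further: measures binding of biotinylated aFGF2 protein to printed compounds on slides; z-score merges feature fluorescence and signal-to-noise across triplicate slides.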 To be noted: higher = more signal.
A short description of experiment [4]: binders of probe aFGF10 on microarray, primary screen, stem cell growth factor project, biochemical, small-molecule microarray, fluorescence 635/667 (AID 1071).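 Further: score merges 667 nm spot intensity and signal to noise from triplicate slides.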 The conditions noted are these: higher = more signal.
The target of experiment [5] is Neurogenic locus notch homolog protein 2 (Homo sapiens) (UniProt Q04721). The experiment in a line: Notch2 binders on small-molecule microarrays, primary screen, biochemical, small-molecule microarray, 635 nm fluorescence, stem cell growth factors (AID 1073). To be noted: Notch2 binding, higher = more signal.
Experiment [6] deals with Pro-neuregulin-1, membrane-bound isoform (Homo sapiens) (UniProt Q02297). The experiment in a line: NRG1 binders on small-molecule microarrays, primary screen, psychiatric disease protein project, biochemical, small-molecule microarray, fluorescence 635/667 (AID 1075).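 Further: score combines 667 nm spot fluorescence with signal to noise.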 To be noted: NRG1 binding, 635 nm fluorescence, higher = more signal.
Experiment [7] has as its system Neuregulin-1 EGF-like domain. Nature of the experiment: binders of neuregulin-1 EGF-like domain, primary screen, biochemical, small-molecule microarray, 635 nm fluorescence (AID 1081).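 Further: binding of the protein to compounds printed on small-molecule microarray slides.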 The conditions noted are these: small-molecule microarray binding, higher = more signal.
The nature of experiment [8]: FRG1 promoter luciferase signal modulators, primary screen, FRG1 inhibition for FSHD, cell-based, C2C12 myotubes, firefly/Renilla luciferase, luminescence (AID 1084). The conditions noted are these: higher = more signal, called active from +8 up or from −8 down.
Experiment [9] is described as follows: binders of probe aFST on microarray, primary screen, stem cell growth factor project, biochemical, small-molecule microarray, fluorescence 635/667 (AID 1086).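 Further: score merges 667 nm fluorescence with signal-to-noise of each printed compound spot.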 To be noted: higher = more signal.
Experiment [10] can be described thus: binders of probe aHhip on microarray, primary screen, stem cell growth factor project, biochemical, small-molecule microarray, fluorescence 635/667 (AID 1087).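 Further: score merges spot fluorescence at 667nm with spot signal to noise ratio.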 To be noted: higher = more signal.
Experiment [11] concerns PRMT1 (protein arginine N-methyltransferase 1). Nature of the experiment: PRMT1 binders on small-molecule microarrays, primary screen, biochemical, small-molecule microarray, 635 nm fluorescence (AID 1088).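 Further: binding of Prmt1 protein to compounds spotted on small-molecule microarray slides.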 The conditions noted are these: small-molecule microarray binding, higher = more signal.
Experiment [12] can be described thus: yeast growth modulation, basal conditions, primary screen, YJM789 clinical isolate, OD600, 24 h (AID 1089).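 Further: growth of clinical yeast isolate S. cerevisiae YJM 789 seeded 1000 cells per well; test concentration not given here.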 The conditions noted are these: S. cerevisiae YJM789 growth, higher = more signal, called active from +8 up or from −8 down.
A short description of experiment [13]: fission yeast growth modulation, primary screen, strain 972, OD600, 24 h, no modulator (AID 1090).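 Further: basal condition with compound alone and no growth modifier present; test concentration not given here.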 The conditions noted are these: S. pombe 972 growth, higher = more signal, called active from +8 up or from −8 down.
The nature of experiment [14]: S. cerevisiae growth modulation with rapamycin, primary screen, strain BY4716, OD600, 96 h (AID 1091). Further: test concentration not given here. To be noted: higher = more signal, called active from +8 up or from −8 down.
In experiment [15] the target is Torsin-1A-interacting protein 2 (Homo sapiens) (UniProt Q8NFQ8). The experiment in a line: LULL1 binders on small-molecule microarray, primary screen, cell lysate, human LULL1 lysate, 635/667 nm fluorescence (AID 1092).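 Further: score merges per-feature 667 nm fluorescence with signal-to-noise.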 To be noted: hLULL1 lysate binding, 635 nm fluorescence, higher = more signal.
Experiment [16] in a line: E. coli growth modulation, two-sided OD650, primary screen, E. coli filamentation project, strain DRC41, 24 h (AID 1093).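 Further: MC1000 strain lacking acrAB efflux and sulA so SOS filamentation is blocked; test concentration not given here.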 The conditions noted are these: OD650, 24 h, higher = more signal, called active from +8 up or from −8 down.
Experiment [17] is described as follows: small-molecule microarray binders of probe aLefty2, primary screen, biochemical, biotinylated probe, 635/667 nm fluorescence (AID 1094).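 Further: score merges spot fluorescence near 667 nm with spot signal-to-noise ratio.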 To be noted: higher = more signal.
Experiment [18] relates to Noggin (protein binding on small-molecule microarray). The experiment in a line: Noggin binders on small-molecule microarray, primary screen, biochemical, 635/667 nm fluorescence (AID 1095).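 Further: score merges 667 nm feature fluorescence with signal to noise over triplicate slides.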 The conditions noted are these: 635 nm fluorescence, higher = more signal.
In experiment [19] the target is Neurogenic locus notch homolog protein 3 (Homo sapiens) (UniProt Q9UM47). The experiment in a line: NOTCH3 binders on small-molecule microarray, primary screen, biochemical, 635/667 nm fluorescence (AID 1096). To be noted: NOTCH3 binding, 635 nm fluorescence, higher = more signal.
A short description of experiment [20]: small-molecule microarray binders of probe aEGFR, primary screen, biochemical, biotinylated probe, 635/667 nm fluorescence (AID 1097).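 Further: probe is a biotinylated anti-EGFR antibody binding compounds printed on slides; score combines fluorescence near 667 nm and signal to noise of each spot.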 The conditions noted are these: higher = more signal.

The source made the active and inactive calls.

Sequence of Pro-neuregulin-1, membrane-bound isoform (Homo sapiens) (Q02297 whole entry, looked up, the tested form may be a part, canonical isoform): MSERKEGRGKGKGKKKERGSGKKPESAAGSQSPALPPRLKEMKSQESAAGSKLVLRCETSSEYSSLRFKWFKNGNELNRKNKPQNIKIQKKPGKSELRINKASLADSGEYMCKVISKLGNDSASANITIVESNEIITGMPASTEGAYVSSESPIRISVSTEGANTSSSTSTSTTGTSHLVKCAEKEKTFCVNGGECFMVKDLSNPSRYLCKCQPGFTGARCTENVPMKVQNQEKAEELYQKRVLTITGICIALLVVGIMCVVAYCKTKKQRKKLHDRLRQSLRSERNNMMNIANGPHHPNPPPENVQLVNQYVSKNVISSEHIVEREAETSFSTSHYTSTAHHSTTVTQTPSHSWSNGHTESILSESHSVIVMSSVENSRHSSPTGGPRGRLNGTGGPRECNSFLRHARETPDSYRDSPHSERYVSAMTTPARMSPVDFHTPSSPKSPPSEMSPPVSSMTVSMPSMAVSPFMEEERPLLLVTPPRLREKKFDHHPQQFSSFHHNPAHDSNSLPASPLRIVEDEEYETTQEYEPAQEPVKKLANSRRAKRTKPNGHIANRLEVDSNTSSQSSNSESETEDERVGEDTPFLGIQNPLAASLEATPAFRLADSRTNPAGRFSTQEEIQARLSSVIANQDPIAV
Sequence of Neurogenic locus notch homolog protein 3 (Homo sapiens) (Q9UM47 whole entry, looked up): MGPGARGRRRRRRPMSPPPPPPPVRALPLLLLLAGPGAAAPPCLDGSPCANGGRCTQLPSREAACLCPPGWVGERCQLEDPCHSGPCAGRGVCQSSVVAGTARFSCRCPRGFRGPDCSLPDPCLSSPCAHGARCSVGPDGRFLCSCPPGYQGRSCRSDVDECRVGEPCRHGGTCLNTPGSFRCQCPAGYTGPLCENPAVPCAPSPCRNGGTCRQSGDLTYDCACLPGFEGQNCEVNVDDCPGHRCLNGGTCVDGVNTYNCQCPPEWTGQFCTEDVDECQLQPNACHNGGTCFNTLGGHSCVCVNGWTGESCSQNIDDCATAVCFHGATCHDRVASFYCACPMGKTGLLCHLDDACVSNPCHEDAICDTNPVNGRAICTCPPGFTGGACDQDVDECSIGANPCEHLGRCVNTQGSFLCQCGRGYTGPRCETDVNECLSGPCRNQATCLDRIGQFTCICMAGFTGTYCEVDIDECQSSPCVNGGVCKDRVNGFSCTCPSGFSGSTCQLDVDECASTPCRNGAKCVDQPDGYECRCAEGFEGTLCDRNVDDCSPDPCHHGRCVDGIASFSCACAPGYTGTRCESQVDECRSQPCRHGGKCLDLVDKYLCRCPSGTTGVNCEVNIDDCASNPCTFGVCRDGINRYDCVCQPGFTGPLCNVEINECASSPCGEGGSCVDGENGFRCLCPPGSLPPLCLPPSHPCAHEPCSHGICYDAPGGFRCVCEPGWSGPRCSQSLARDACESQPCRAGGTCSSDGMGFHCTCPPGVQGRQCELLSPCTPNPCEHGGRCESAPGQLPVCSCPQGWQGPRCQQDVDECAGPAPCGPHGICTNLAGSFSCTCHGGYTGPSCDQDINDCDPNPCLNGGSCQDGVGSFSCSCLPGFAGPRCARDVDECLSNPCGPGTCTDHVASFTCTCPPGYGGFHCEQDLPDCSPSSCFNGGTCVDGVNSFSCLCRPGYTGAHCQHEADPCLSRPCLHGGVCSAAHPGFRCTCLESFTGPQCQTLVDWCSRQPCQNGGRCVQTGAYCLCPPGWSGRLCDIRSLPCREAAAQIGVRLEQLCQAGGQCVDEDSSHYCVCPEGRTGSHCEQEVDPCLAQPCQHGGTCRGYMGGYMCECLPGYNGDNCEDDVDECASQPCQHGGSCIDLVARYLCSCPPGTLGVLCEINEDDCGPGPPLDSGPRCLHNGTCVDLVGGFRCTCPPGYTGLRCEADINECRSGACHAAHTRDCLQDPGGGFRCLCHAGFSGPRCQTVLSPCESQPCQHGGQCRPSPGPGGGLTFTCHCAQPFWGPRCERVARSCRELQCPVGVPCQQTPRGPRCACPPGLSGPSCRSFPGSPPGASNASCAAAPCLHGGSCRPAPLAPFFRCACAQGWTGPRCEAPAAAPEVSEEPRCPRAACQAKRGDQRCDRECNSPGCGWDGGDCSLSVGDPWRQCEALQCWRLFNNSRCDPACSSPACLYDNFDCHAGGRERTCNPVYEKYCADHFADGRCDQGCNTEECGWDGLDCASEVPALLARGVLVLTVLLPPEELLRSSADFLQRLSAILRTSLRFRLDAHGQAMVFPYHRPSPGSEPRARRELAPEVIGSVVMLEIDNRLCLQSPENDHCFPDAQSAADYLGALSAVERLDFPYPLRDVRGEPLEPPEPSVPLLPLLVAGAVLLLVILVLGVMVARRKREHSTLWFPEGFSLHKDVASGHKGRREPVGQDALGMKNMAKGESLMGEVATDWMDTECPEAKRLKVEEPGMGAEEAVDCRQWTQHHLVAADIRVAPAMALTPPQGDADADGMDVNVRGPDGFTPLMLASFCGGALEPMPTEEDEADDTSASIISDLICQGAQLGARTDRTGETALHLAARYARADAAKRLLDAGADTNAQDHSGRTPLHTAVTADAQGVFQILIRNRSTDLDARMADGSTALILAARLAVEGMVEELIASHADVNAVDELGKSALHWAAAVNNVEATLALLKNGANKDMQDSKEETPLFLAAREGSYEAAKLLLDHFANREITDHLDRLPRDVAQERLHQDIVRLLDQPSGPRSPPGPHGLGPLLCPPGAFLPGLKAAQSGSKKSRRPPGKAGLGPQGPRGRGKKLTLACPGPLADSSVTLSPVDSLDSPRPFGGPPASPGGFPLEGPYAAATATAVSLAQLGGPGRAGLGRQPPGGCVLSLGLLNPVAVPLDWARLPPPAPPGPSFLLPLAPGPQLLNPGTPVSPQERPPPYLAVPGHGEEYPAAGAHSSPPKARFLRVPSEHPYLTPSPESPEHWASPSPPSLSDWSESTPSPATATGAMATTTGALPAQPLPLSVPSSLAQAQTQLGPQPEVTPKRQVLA
Sequence of Torsin-1A-interacting protein 2 (Homo sapiens) (Q8NFQ8 whole entry, looked up): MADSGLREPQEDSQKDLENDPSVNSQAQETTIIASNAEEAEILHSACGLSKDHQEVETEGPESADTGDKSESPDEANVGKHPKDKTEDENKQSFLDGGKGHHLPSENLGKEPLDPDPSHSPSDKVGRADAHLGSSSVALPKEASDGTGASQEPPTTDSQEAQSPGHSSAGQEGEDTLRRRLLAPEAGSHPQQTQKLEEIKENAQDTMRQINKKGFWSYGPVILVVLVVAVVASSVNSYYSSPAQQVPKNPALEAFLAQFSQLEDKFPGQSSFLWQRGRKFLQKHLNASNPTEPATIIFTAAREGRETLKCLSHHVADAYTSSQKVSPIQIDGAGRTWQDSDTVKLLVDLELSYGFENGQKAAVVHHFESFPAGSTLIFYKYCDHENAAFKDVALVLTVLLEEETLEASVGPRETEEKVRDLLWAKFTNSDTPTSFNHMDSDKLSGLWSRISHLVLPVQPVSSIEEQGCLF

In the case of `CCCC[C@@H]1C[C@H]1[C@@H](NC(=O)c1ccco1)c1ccc(-c2ccccc2)cc1`, the composite z-score in experiment [1] is -0.207; in experiment [2], -0.194; in experiment [3], -0.176; in [4], 0.203; in experiment [5], 0.571; in [6] it was -0.343. Besides, the composite z-score in experiment [7] is 1.02; in [9] it was 0.425; in experiment [10] it was 0.0922; in experiment [11], 1.11; in experiment [15], -0.397; in experiment [17] it was 0.0682. Further, the figures for the composite z-score in experiment [18], in [19] and in experiment [20] were 0.61, 0.234 and 0.0258, respectively. Moreover, the z-score is 1.85 (inactive) in experiment [8]; 0.186 (inactive) in experiment [12]; 0.316 (inactive) in experiment [13]; 0.569 (inactive) in experiment [14]; -1.45 (inactive) in experiment [16].

`CC(C)(C)OC(=O)CC[C@]1(C(=O)N2CCOCC2)N=C(c2ccc(OCCCO)cc2)O[C@H]1c1ccccc1N=[N+]=[N-]`: the composite z-score in [1] is 0.594; in experiment [2], 0.838; in experiment [3], 0.0376; in experiment [4], 0.402; in experiment [5], 1.48; in experiment [6], 1.63. The composite z-score is 1.28 in [7]; 1.06 in [9]; 0.0515 in [10]; 1.28 in [11]; 3.25 in experiment [15]; 0.124 in [17]. Besides, the results for the composite z-score in experiment [18], in experiment [19] and in [20] were 0.356, 0.671 and 0.0552, respectively. For the same compound, the z-score was 1.71 (inactive) in [8]; -0.54 (inactive) in [12]; -0.496 (inactive) in experiment [13]; -0.531 (inactive) in [14]; 1.57 (inactive) in experiment [16].

Take `C=CCC(OC(C)=O)[C@@H]1[C@@H](N(Cc2cc3ccccc3o2)C(=O)c2cccc3ccccc23)c2cc(OCCCO)ccc2N1C(=O)c1ccc(-c2ccccc2)cc1` (stereo not given in full): the composite z-score in [1] was 0.118; in experiment [2], -0.203; in experiment [3] it was -0.108; in [4] it was 0.0904; in experiment [5], 0.0918; in experiment [6], 0.142. Moreover, the composite z-score in [7] is -0.164; in experiment [9], 0.101; in experiment [10], -0.137; in experiment [11] it was -0.101; in experiment [15], 0.581; in experiment [17], -0.0674. Further, the composite z-score in experiment [18] is 0.293; in experiment [19], -0.527; in [20], 0.0969. The z-score in experiment [8] is -0.408 (inactive); in experiment [12] it was 0.109 (inactive); in [13], -0.847 (inactive); in experiment [14] it was 0.0344 (inactive); in [16] it was 1.78 (inactive).

For the compound `CC(C)=CCN[C@H](CO)c1ccccc1`, the composite z-score in [1] is -0.122; in experiment [2], -0.428; in experiment [3], -0.0732; in experiment [4], 0.897; in experiment [5], 0.794; in experiment [6] it was -0.419. For the same compound, the composite z-score is 0.249 in experiment [7]; -0.0489 in experiment [9]; 0.0129 in experiment [10]; -0.198 in [11]; 0.138 in experiment [15]; -0.236 in experiment [17]. Also, the composite z-score in [18] is 0.346; in [19], -0.0083; in experiment [20], -0.203. Also, the z-score in experiment [8] was 1.07 (inactive); in experiment [12] it was -0.613 (inactive); in experiment [13], -4.99 (inactive); in experiment [14] it was -1.32 (inactive); in [16], -0.291 (inactive).

In the case of `C=C(CC1([C@@H](NP(=O)(c2ccccc2)c2ccccc2)[C@H]2C[C@@H]2CCCC)CC1)c1ccccc1`, the composite z-score in [1] was 0.591; in experiment [2], -0.417; in experiment [3], -0.218; in experiment [4], 0.194; in experiment [5], 1.42; in [6] it was 0.896. Also, the composite z-score in [7] was determined as 0.843; in [9], 1.07; in [10], 0.419; in experiment [11], 0.759; in experiment [15] it was 2.53; in [17], 0.153. Also, the composite z-score was -0.591 in [18], 0.418 in [19] and -0.0844 in [20]. In addition, the z-score in experiment [8] is 2.47 (inactive); in experiment [12], -0.254 (inactive); in experiment [13] it was 0.204 (inactive); in [14] it was 3.83 (inactive); in experiment [16], -0.357 (inactive).

For the origin of these results see PubChem BioAssay.
